# Test results: paper PMC8384837, “Expanding the binding specificity for RNA recognition by a PUF domain”
# Target: PUM1 PUF domain R1-YRR (Homo sapiens, UniProt Q14671 828-1176, S863Y;Q867R)
# Test: yeast three-hybrid, YBZ-1, SC-Leu-His + 0.5 mM 3-AT, 4 days
# Conditions: tags: N-Gal4 AD-HA kept; label: inside an RPR1-promoter hybrid RNA with tandem MS2 sites; ssRNA
# Outline: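 Matching RNA elements and Pumilio-1 PUF domain libraries, randomized at the three base-contacting residues of every repeat, were co-expressed from a centromeric plasmid in strain YBZ-1 (LexA–MS2 coat fusion, HIS3 reporter). The repeat regions were PCR-amplified and Illumina-sequenced from cells grown four days on SC-Leu (input) or SC-Leu-His + 0.5 mM 3-AT (selection). The interaction score is the log change in variant frequency from input to selection. It is computed in log2, with a pseudocount of 1 for absent variants.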
# Chain of PUM1 PUF domain R1-YRR (Q14671 828-1176 S863Y/Q867R): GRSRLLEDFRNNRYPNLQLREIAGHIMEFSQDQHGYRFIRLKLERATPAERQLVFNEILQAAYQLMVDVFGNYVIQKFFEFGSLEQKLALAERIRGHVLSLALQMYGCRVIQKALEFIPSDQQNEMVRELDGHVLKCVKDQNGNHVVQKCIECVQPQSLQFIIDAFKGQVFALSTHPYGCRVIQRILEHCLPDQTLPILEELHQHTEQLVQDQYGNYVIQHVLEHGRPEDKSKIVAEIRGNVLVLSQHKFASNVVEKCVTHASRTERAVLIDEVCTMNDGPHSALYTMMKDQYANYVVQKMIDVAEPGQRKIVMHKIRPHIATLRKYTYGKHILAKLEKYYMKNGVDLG
row,Sequence,binding signal
1,GGCUAGAACUAGUGGAUCCCCCGGCGCCCGGCGGCUCGAGCCCGGGUAAGUGUAAAUGGUCUGCAUGCCGCCGGGCGCCAUGCCUGCAGGUCGACUCUAGAAAACAUG,4.42 log2 enrichment (interaction score)
2,GGCUAGAACUAGUGGAUCCCCCGGCGCCCGGCGGCUCGAGCCCGGGUAAGUGUAAAUUGUCUGCAUGCCGCCGGGCGCCAUGCCUGCAGGUCGACUCUAGAAAACAUG,8.31 log2 enrichment (interaction score)
3,GGCUAGAACUAGUGGAUCCCCCGGCGCCCGGCGGCUCGAGCCCGGGUAAGUGUAAAUCGUCUGCAUGCCGCCGGGCGCCAUGCCUGCAGGUCGACUCUAGAAAACAUG,7.93 log2 enrichment (interaction score)
